Experiment [1] in a line: qHTS assay for small molecule agonists of the p53 signaling pathway (AID 651631; calls by dose curve; further: nearly all actives have a fitted effect of over 15% in size). The gist of the method: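 Stably transfected HCT-116 cells (beta-lactamase behind p53 response elements) get compounds after a 5 h settling period; 16 h later at 37 °C, FRET substrate is loaded and fluorescence read after 2 h.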
On the technique in general: Quantitative high-throughput screening tests each substance at several concentrations.

Experiment [2] is described as follows: qHTS assay for small molecule agonists of the p53 signaling pathway - cell viability (AID 651633; calls by dose curve; further: nearly all actives have a fitted effect of over 30% in size; further: potency means the concentration at half of the fitted maximal effect). Put shortly: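 Viability counter-read: CellTiter-Glo luminescence (30 min, room temperature) in the same p53RE-bla plates. These plates had been exposed to compounds for 16 h at 37 C.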
Experiment [3] can be described thus: qHTS assay for small molecules that induce genotoxicity in human embryonic kidney cells expressing luciferase-tagged ATAD5 - cell viability (AID 651634; calls by dose curve; further: nearly all actives have a fitted effect of over 25% in size). The gist of the method: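 Cytotoxicity counter-readout: after 15.5 hr compound treatment at 37C, live-cell protease activity in ATAD5-luciferase HEK293T cells measured by CellTiter-Fluor fluorescence, 30 min development at 37C.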

Experiment [4] is described as follows: qHTS assay for small molecule disruptors of the mitochondrial membrane potential - cell viability (AID 720634; calls by dose curve; further: nearly all actives have a fitted effect of over 20% in size; further: potency means the concentration at half of the fitted maximal effect). Put shortly: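 Cytotoxicity was quantified from ATP content by CellTiter-Glo luminescence in the same wells as the MMP dye read-out. HepG2 (2,000 cells/well) were plated overnight and exposed to compounds for 1 hr at 37 C.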
Experiment [5] is described as follows: qHTS assay for small molecule disruptors of the mitochondrial membrane potential (AID 720635). Further: potency means the concentration at half of the fitted maximal effect. The gist of the method: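 Mitochondrial membrane potential tracked with Mito-MPS dye, red aggregates (ex 540/em 590 nm) against green monomers (ex 490/em 535 nm). Compound treatment 1 hr at 37C, dye 30 min in HepG2.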
Experiment [6] can be described thus: qHTS assay to test for compound auto fluorescence at 590 nm (red) in HepG2 cells (AID 720674). The gist of the method: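 1 hr compound incubation on HepG2 cells, 37 C, 5% CO2; plate read ex 540 nm / em 590 nm; intensities reported as Rose Bengal sodium equivalents.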
Experiment [7] is described as follows: qHTS assay to test for compound auto fluorescence at 535 nm (green) in HepG2 cells (AID 720675).
The nature of experiment [8]: qHTS assay to test for compound auto fluorescence at 460 nm (blue) in HEK293 cells (AID 720678). The gist of the method:
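HEK293 cells (2,000 per well, medium with 10% dialyzed FBS) attached for 4-5 hr at 37C, then received compound and stood overnight at 37C, 5% CO2. Blue fluorescence was read at Ex/Em 405/460 nm and expressed relative to triamterene.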

A short description of experiment [9]: qHTS assay to test for compound auto fluorescence at 590 nm (red) in HEK293 cells (AID 720679). The gist of the method:
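HEK293 cells (2,000/well, medium with 10% dialyzed FBS) attached for 4-5 hr at 37C, received 23 nL compound and were incubated overnight at 37C, 5% CO2. Red fluorescence was then read at 540/590nm Ex/Em, referenced to Rose Bengal sodium.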

Experiment [10] is described as follows: qHTS assay to test for compound auto fluorescence at 535 nm (green) in HEK293 cells (AID 720680).
Experiment [11] in a line: qHTS assay to test for compound auto fluorescence at 460 nm (blue) in HEK293 cell free culture (AID 720681). Put shortly:
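Blue fluorescence (Ex 405/Em 460 nm, triamterene-equivalent) was read immediately after pin transfer of compound or DMSO into medium (DMEM, 10% FBS) without cells.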

Experiment [12] is described as follows: qHTS assay to test for compound auto fluorescence at 535 nm (green) in HEK293 cell free culture (AID 720682). The gist of the method: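 Using fluorescein as calibrant, autofluorescence was quantified at 485/535 nm in cell-free DMEM containing 10% FBS after pintool addition of compound or vehicle.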
The nature of experiment [13]: qHTS assay to test for compound auto fluorescence at 590 nm (red) in HEK293 cell free culture (AID 720683). Put shortly: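 Red-channel autofluorescence of compounds in culture medium (DMEM, 10% FBS), no cells, measured at 540/590 nm. Rose Bengal sodium is the reference fluorophore for equivalence.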
Experiment [14] can be described thus: qHTS assay to test for compound auto fluorescence at 590 nm (red) in HepG2 cell free culture (AID 720684). Put shortly: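 Cell-free; medium MEM + 10% FBS; compound or DMSO added by pintool; read Ex 540/Em 590 nm; Rose Bengal sodium as red reference fluorophore.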
The nature of experiment [15]: qHTS assay to test for compound auto fluorescence at 460 nm (blue) in HepG2 cell free culture (AID 720685). The gist of the method:
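Cell-free plates of MEM plus 10% FBS received 23 nL compound or DMSO vehicle; blue-channel (405/460 nm) intensity scored against triamterene as reference fluorophore.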

Experiment [16] is described as follows: qHTS assay to test for compound auto fluorescence at 535 nm (green) in HepG2 cell free culture (AID 720686).
Experiment [17] in a line: qHTS assay to test for compound auto fluorescence at 460 nm (blue) in HepG2 cells (AID 720687). Put shortly: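 Blue-channel autofluorescence (Ex/Em 405/460 nm, triamterene-equivalent) was measured after 1 hr compound exposure at 37 C, 5% CO2. Cells were HepG2, plated overnight at 37 C in MEM plus 10% FBS.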
For experiment [18], the target named is Glucocorticoid receptor (Homo sapiens) (UniProt P04150). Description: qHTS assay to identify small molecule agonists of the glucocorticoid receptor (GR) signaling pathway (AID 720691; active means well fitted activation curve with a large enough effect in the signal ratio in the repeat runs, not every such curve was filed as active; the % refers to the signal ratio). The gist of the method: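 Agonist-mode qHTS in HeLa cells stably expressing a glucocorticoid-response-element beta-lactamase reporter. Fluorescence intensity read with FRET substrate (2 h, room temperature) after 18 h compound treatment at 37 C.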
Chain of Glucocorticoid receptor (Homo sapiens) (P04150 whole entry, looked up): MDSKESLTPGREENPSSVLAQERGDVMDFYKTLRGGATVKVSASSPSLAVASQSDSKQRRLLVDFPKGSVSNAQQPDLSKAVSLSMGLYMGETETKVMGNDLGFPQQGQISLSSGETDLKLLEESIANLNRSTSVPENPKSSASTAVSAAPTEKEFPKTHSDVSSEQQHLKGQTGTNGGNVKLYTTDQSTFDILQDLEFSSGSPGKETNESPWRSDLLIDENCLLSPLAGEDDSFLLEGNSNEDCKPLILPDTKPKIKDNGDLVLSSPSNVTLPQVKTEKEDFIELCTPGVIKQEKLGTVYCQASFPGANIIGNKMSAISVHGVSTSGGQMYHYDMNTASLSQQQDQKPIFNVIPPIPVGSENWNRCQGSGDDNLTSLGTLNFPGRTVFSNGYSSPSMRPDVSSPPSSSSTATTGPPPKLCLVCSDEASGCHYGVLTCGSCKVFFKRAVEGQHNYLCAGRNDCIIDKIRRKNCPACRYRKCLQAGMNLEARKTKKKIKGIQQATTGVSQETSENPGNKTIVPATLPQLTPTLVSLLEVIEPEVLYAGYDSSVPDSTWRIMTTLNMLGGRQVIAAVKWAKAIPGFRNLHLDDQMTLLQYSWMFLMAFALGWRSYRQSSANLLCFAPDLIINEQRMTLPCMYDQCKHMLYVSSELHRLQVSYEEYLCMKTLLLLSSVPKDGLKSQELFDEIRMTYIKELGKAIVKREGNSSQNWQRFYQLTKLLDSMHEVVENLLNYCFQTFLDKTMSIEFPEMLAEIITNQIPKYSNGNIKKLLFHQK

Experiment [19] shares this target. Put plainly: qHTS assay to identify small molecule antagonists of the glucocorticoid receptor (GR) signaling pathway (AID 720692; active means well fitted inhibition curve with a large enough effect in the signal ratio in the repeat runs, not every such curve was filed as active; the % refers to the signal ratio). The gist of the method: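 Inhibition of dexamethasone-driven (5 nM final) beta-lactamase expression was measured in GRE-reporter HeLa cells over 18 h at 37C. Fluorescence was read after 2 h with the B/G FRET substrate at room temperature.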

Experiment [20] in a line: qHTS assay for small molecules that induce genotoxicity in human embryonic kidney cells expressing luciferase-tagged ATAD5 (AID 651632). Further: nearly all actives have a fitted effect of over 15% in size. Put shortly: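 A rise in luciferase signal from ATAD5-tagged HEK293T cells marks genetic stress. Cells were exposed to compounds for 16 hr at 37C, 5% CO2, then luciferase was quantified after a 30 min room-temperature incubation with Amplite.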

The structures appear in SMILES notation. Values joined by “and” are separate entries in the source; they are usually repeats but may differ in a detail not shown here. Equal entries are not always repeated. Results filed as inconclusive are left out. Some structures have more than one record in an assay (separate samples or runs), and their calls can disagree. Active and inactive are the calls of the source. Unless noted, the call rests on the fitted dose curve; in most records, active means well fitted curve in the direction sought with a large enough effect in the repeat runs; inconclusive means weak or mixed curves; inactive means no such curve, though single readings can be large; an effect the other way counts as inactive or inconclusive.

For the compound `CC(O)CN(CC(C)O)CC(C)O` (stereo unspecified), the Potency result in experiment [1], in [2], in experiment [3], in experiment [4], in [5] and in [8] was “inactive” each time. The Potency result in experiment [11], in [15], in [17] and in [19] was “inactive” throughout. In addition, the call in experiment [6], in [7], in experiment [9], in [10], in [12] and in [13] was inactive. For the same compound, the compound was called inactive in [14], in experiment [16] and in experiment [18].
As for `COc1ccc(C=O)cc1OC`, the Potency entry in experiment [1], in experiment [20], in experiment [2], in experiment [3], in experiment [4] and in experiment [8] was “inactive” throughout. In addition, the Potency result in experiment [11], in experiment [15] and in experiment [17] was “inactive” throughout. Further, the compound was called inactive in [6], in experiment [7], in experiment [9], in experiment [10], in experiment [12] and in experiment [13]. Besides, the compound was called inactive in [14].
Turning to `Cc1ccc(N=CN(C)C=Nc2ccc(C)cc2C)c(C)c1`, the Potency entry in experiment [1], in experiment [20], in [3], in [4], in [5] and in experiment [8] was “inactive” throughout. Moreover, the Potency result in experiment [11], in [15], in experiment [17] and in [19] was “inactive” in each case. For the same compound, the Potency entry in experiment [2] is “inactive and 54.7 µM (active)”. Moreover, the compound was called inactive in [6], in experiment [7], in experiment [9], in experiment [10], in experiment [12] and in experiment [13]. Also, the result in experiment [14] and in [18] was inactive.
`CCCCCCCCCCCCCl`: the Potency entry in experiment [1], in [20], in experiment [2], in [3], in experiment [4] and in experiment [5] was “inactive” in each case. Further, the Potency result in experiment [8], in experiment [11], in experiment [15], in experiment [17] and in experiment [19] was “inactive” in each case. The result in [6], in [7], in experiment [9], in experiment [10], in [12] and in experiment [13] was inactive. The compound was classed as inactive in experiment [14] and in [18].
For the compound `CC1=C(C(=O)Nc2ccccc2)SCCO1`, the Potency result in experiment [1], in [2], in [3], in experiment [4], in experiment [8] and in experiment [11] was “inactive” each time. Also, the Potency entry in [15], in experiment [17] and in [19] was “inactive” each time. Further, the call in experiment [6], in experiment [7], in experiment [9], in [10], in [12] and in [13] was inactive. Moreover, the result in experiment [14] and in [18] was inactive.
For the compound `COP(=S)(OC)Oc1ccc(Sc2ccc(OP(=S)(OC)OC)cc2)cc1`, the Potency entry in experiment [20], in [2], in experiment [3], in experiment [8], in experiment [11] and in [15] was “inactive” throughout. In addition, the Potency result in [17] is “inactive”. In addition, the Potency in experiment [4] was 61.1 µM (active); in experiment [5], 24.8 µM (active) and 30.6 µM (active). Also, the outcome in experiment [6], in [7], in experiment [9], in experiment [10], in experiment [12] and in [13] was inactive. Besides, the result in experiment [14] and in experiment [16] was inactive.
For the compound `COc1ccc(CO)cc1`, the Potency result in experiment [1], in experiment [2], in experiment [3], in experiment [4], in experiment [5] and in experiment [8] was “inactive” in each case. In addition, the Potency entry in [11], in experiment [15], in [17] and in [19] was “inactive” in each case. Moreover, the result in experiment [6], in experiment [7], in experiment [9], in experiment [10], in [12] and in [13] was inactive. Besides, the compound was called inactive in experiment [14], in [16] and in [18].

Values taken from PubChem BioAssay (Tox21).
